Results taken from PubChem BioAssay (Tox21).
Inconclusive results are not listed. Calls of active or inactive are those of the source. Unless noted, calls come from the whole dose curve; as a rule, active = well fitted curve in the direction sought with a large enough effect in the repeat runs; inconclusive = weak or mixed curves; inactive = no such curve, though single readings can be large; an effect the other way counts as inactive or inconclusive.

Columns and labels:
[1] = biological target: Thyrotropin receptor (Homo sapiens) (UniProt P16473); test: qHTS assay to identify small molecule agonists of the thyroid stimulating hormone receptor (TSHR) signaling pathway (AID 1224843; calls by dose curve; note: nearly all actives have a fitted effect of over 45% in size)
In short: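 TSHR-expressing HEK293 cells (800 per well) were exposed to compounds for 30 min at room temperature. cAMP was then detected by HTRF competition with cAMP-d2 and anti-cAMP cryptate, read after 1 h at room temperature. Fifteen concentrations, triplicate.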

[2] = qHTS assay to identify small molecule agonists of H2AX (AID 1224845; active = well fitted activation curve with a large enough effect in the signal ratio in the repeat runs, not every such curve was filed as active; the % refers to the signal ratio; note: potency is the fitted concentration of half-maximal effect)
In short: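 Wild-type CHO-K1 cells plated overnight, then exposed 3 hr at 37C to compounds at 15 concentrations (0.76% DMSO). Lysed, then HTRF anti-pH2AX(S139)-cryptate/anti-H2AX-d2 detection after 24 hr at room temperature; emissions 665 and 620 nm.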

[3] = qHTS assay to identify small molecule antagonists of the estrogen related receptor (ERR) signaling pathway from Tox21 library (AID 1224848); note: nearly all actives have a fitted effect of over 50% in size; note: potency is the fitted concentration of half-maximal effect
In short: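 Cells: ERR line, 2,000/well; 6 h preincubation 37 C/5% CO2. Cpd in DMSO via pin tool; 18 h, 37 C. ONE-Glo, 30 min RT, luminescence.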

[4] = qHTS assay to identify small molecule agonists of the estrogen related receptor (ERR) signaling pathway from Tox21 library (AID 1224849; calls by dose curve; note: nearly all actives have a fitted effect of over 15% in size); conditions: ERR reporter cell line, ONE-Glo luciferase, 18 h; at 92.4 µM (top of the series) unless noted
In short: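 ERR reporter cell line (NTP) seeded, rested 6 h at 37 C/5% CO2, then pinned with Tox21 compounds in DMSO. After 18 h at 37 C, ONE-Glo luciferase luminescence was read following 30 min at room temperature.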

[5] = qHTS RealTime-Glo MT Cell Viability Assay in HepG2 cells - 24 hour (AID 1224867); note: nearly all actives have a fitted effect of over 50% in size; note: potency is the fitted concentration of half-maximal effect
In short: (§1)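 Cell number in HepG2 cultures estimated from NanoLuc luminescence generated by metabolic reduction of a prosubstrate by living cells. The homogeneous, nonlytic format allowed repeated reads at 0, 8, 16, 24, 32 and 40 h of compound exposure.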

[6] = A CellTox Green Cytotoxicity Assay to monitor cytotoxicity in HEK293 cells - 0 hour (AID 1224869); note: nearly all actives have a fitted effect of over 50% in size
In short: (§2)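 HEK293 cells premixed with CellTox Green dye were seeded at 600 cells/well and left 5 h at 37 C/5% CO2 before pin transfer of 23 nL compound in DMSO. Fluorescence from dye bound to dead-cell DNA was read during 40 h treatment.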

[7] = qHTS RealTime-Glo MT Cell Viability Assay in HepG2 cells - 40 hour (AID 1224870); note: nearly all actives have a fitted effect of over 50% in size; note: potency is the fitted concentration of half-maximal effect
In short: (§3)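 HepG2 cells mixed with RealTime-Glo MT reagents (NanoLuc plus cell-permeant prosubstrate) were seeded at 600 cells/well, incubated 5 h at 37 C/5% CO2, then pinned with compounds in DMSO; nonlytic luminescence tracked viability during 40 h treatment.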

[8] = qHTS RealTime-Glo MT Cell Viability Assay in HepG2 cells - 8 hour (AID 1224873); note: nearly all actives have a fitted effect of over 55% in size; note: potency is the fitted concentration of half-maximal effect
In short: as §3

[9] = qHTS RealTime-Glo MT Cell Viability Assay in HEK293 cells - 40 hour (AID 1224874); conditions: RealTime-Glo luminescence; max response: stronger effect = lower value; note: nearly all actives have a fitted effect of over 50% in size; note: potency is the fitted concentration of half-maximal effect
In short: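 HEK293 cells mixed with RealTime-Glo reagents (NanoLuc plus cell-permeant prosubstrate) at 600 cells/well, preincubated 5 h at 37 C/5% CO2, then given 23 nL compound in DMSO. Nonlytic luminescence from viable cells was read at 0, 8, 16, 24, 32 and 40 h.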

[10] = A CellTox Green Cytotoxicity Assay to monitor cytotoxicity in HEK293 cells - 24 hour (AID 1224875); note: nearly all actives have a fitted effect of over 45% in size; note: potency is the fitted concentration of half-maximal effect
In short: as §2

[11] = A CellTox Green Cytotoxicity Assay to monitor cytotoxicity in HepG2 cells - 16 hour (AID 1224876); note: nearly all actives have a fitted effect of over 45% in size; note: potency is the fitted concentration of half-maximal effect
In short: (§4)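 HepG2 cells were seeded together with the CellTox Green dye at 600 cells/well, left 5 h at 37 C/5% CO2, then given compounds in DMSO. Fluorescence from dye bound to dead-cell DNA was read repeatedly over 40 h of treatment at 37 C.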

[12] = qHTS RealTime-Glo MT Cell Viability Assay in HepG2 cells - 32 hour (AID 1224877); note: nearly all actives have a fitted effect of over 55% in size; note: potency is the fitted concentration of half-maximal effect
In short: as §1

[13] = A CellTox Green Cytotoxicity Assay to monitor cytotoxicity in HepG2 cells - 24 hour (AID 1224878); note: nearly all actives have a fitted effect of over 45% in size; note: potency is the fitted concentration of half-maximal effect
In short: as §4

[14] = A CellTox Green Cytotoxicity Assay to monitor cytotoxicity in HepG2 cells - 40 hour (AID 1224879); note: nearly all actives have a fitted effect of over 40% in size; note: potency is the fitted concentration of half-maximal effect
In short: as §4

[15] = qHTS assay to identify small molecule agonists of the hypoxia (HIF-1) signaling pathway (AID 1224846; active = well fitted activation curve with a large enough effect in the signal ratio in the repeat runs, not every such curve was filed as active; the % refers to the signal ratio)
In short: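 HRE-bla ME-180 cells (beta-lactamase reporter under hypoxia response element) were plated at 2,000 cells/well in medium with 0.5% dialyzed FBS, rested 5 hrs, then given compounds in DMSO for 17 hrs at 37C, 5% CO2. Reporter induction was read with CCF4-AM FRET substrate.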

[16] = qHTS assay to identify small molecule agonists of H2AX - cell viability counter screen (AID 1224847; calls by dose curve; note: nearly all actives have a fitted effect of over 30% in size; note: potency is the fitted concentration of half-maximal effect)
In short: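 Counter-screen for viability: CellTiter-Glo ATP luminescence read after 3 h compound treatment (15-point titration, 0.76% DMSO final) of CHO-K1 cells at 37C, with 30 min room-temperature reagent incubation.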

[17] = qHTS RealTime-Glo MT Cell Viability Assay in HEK293 cells - 32 hour (AID 1224868); note: nearly all actives have a fitted effect of over 50% in size; note: potency is the fitted concentration of half-maximal effect
In short: (§5)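 Homogeneous bioluminescent viability format in HEK293 cells (600 cells/well). Following 5 h at 37 C/5% CO2, 23 nL compound was pintooled; the signal was measured repeatedly during 40 h incubation.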

[18] = qHTS assay to identify small molecule agonists of the hypoxia (HIF-1) signaling pathway - cell viability counter screen (AID 1224844; calls by dose curve; note: nearly all actives have a fitted effect of over 50% in size; note: potency is the fitted concentration of half-maximal effect)
In short: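 HRE-bla ME-180 cells in medium with 0.5% dialyzed FBS were preincubated 5 hrs at 37C, exposed to compounds for 17 hrs, then viability was read as CellTiter-Glo luminescence after 30 min at room temperature, in the reporter wells.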

[19] = A CellTox Green Cytotoxicity Assay to monitor cytotoxicity in HEK293 cells - 40 hour (AID 1224871); note: nearly all actives have a fitted effect of over 45% in size; note: potency is the fitted concentration of half-maximal effect
In short: as §2

[20] = qHTS RealTime-Glo MT Cell Viability Assay in HEK293 cells - 16 hour (AID 1224872); note: nearly all actives have a fitted effect of over 50% in size; note: potency is the fitted concentration of half-maximal effect
In short: as §5
% is set by controls: 0 for no effect and ±100 for the full control effect.

Sequence of Thyrotropin receptor (Homo sapiens) (P16473 whole entry, looked up): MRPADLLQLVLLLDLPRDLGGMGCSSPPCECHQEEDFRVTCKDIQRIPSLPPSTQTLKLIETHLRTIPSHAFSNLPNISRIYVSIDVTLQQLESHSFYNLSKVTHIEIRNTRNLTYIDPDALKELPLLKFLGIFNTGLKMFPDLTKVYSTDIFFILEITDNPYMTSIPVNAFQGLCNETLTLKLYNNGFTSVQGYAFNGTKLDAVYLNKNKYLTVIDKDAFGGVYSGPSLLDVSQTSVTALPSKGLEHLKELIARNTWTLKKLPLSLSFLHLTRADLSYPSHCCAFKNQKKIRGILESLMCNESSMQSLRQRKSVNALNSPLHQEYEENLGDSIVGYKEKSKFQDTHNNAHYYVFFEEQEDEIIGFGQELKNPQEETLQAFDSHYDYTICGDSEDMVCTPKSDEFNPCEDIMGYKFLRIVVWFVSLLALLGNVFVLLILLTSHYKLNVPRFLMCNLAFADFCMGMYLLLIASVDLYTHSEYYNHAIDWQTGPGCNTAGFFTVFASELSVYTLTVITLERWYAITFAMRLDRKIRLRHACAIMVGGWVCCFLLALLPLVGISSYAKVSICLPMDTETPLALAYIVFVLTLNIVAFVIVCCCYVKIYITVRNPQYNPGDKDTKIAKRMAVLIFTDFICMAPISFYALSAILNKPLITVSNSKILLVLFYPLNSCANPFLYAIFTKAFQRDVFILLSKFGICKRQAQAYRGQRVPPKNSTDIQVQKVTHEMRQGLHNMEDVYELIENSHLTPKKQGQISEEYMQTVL

Cc1ccc2c(Br)cc(Br)c(O)c2n1
active: Potency [2] 39.1 µM | Potency [3] 8.41 µM | Potency [9] 5.35 µM
inactive: Potency [1] | activity change, positive = activation [4] -65.3% [at 42.5 µM] | Potency [5] | Potency [6] | Potency [7] | Potency [8] | Potency [10] | Potency [11] | Potency [12] | Potency [13] | Potency [14]

Clc1ccc(Nc2nnc(Cc3ccncc3)c3ccccc23)cc1
inactive: Potency [1] | outcome [15] | Potency [16] | activity change, positive = activation [4] -42.3% [at 42.5 µM] | Potency [5] | Potency [6] | Potency [7] | Potency [8] | Potency [10] | Potency [11] | Potency [12] | Potency [13] | Potency [14]
active: Potency [17] 21.3 µM | Potency [9] 19 µM

Nc1nnc(-c2ccc([N+](=O)[O-])o2)o1
inactive: Potency [18] | Potency [2] | outcome [15] | Potency [16] | Potency [17] | Potency [6] | Potency [19] | Potency [20] | Potency [8] | max response [9] -27% | Potency [10] | Potency [11] | Potency [13]

CCOC(=O)c1ccccc1C(=C1C=C(Br)C(=O)C(Br)=C1)c1cc(Br)c(O)c(Br)c1
inactive: Potency [1] | Potency [16] | activity change, positive = activation [4] -32.1% [at 42.5 µM] | Potency [5] | Potency [6] | Potency [7] | Potency [19] | Potency [8] | Potency [10] | Potency [11] | Potency [12] | Potency [13] | Potency [14]

CN1C(C(=O)Nc2ccccn2)=C(O)c2sccc2S1(=O)=O
inactive: Potency [18] | Potency [2] | outcome [15] | Potency [16] | Potency [5] | Potency [17] | Potency [6] | Potency [19] | Potency [20] | Potency [8] | max response [9] 6.41% | Potency [10] | Potency [11] | Potency [13] | Potency [14]

CCCCN(CCN(CCCC)C(=O)N1CCOCC1)C(=O)N1CCOCC1
inactive: Potency [18] | Potency [2] | outcome [15] | Potency [16] | Potency [5] | Potency [17] | Potency [6] | Potency [7] | Potency [8] | max response [9] -14% | Potency [10] | Potency [11] | Potency [13] | Potency [14]

FC(F)(F)c1ccccc1Cl
inactive: Potency [18] | Potency [2] | outcome [15] | Potency [16] | activity change, positive = activation [4] -2.05% | Potency [5] | Potency [17] | Potency [6] | Potency [7] | Potency [19] | Potency [20] | Potency [8] | max response [9] -1.41% | Potency [10] | Potency [11] | Potency [12] | Potency [13] | Potency [14]

CC/C=C1/OC(=O)c2ccccc21
inactive: Potency [18] | Potency [2] | outcome [15] | Potency [16] | Potency [3] | activity change, positive = activation [4] -1.59% | Potency [5] | Potency [17] | Potency [6] | Potency [19] | Potency [20] | Potency [8] | max response [9] -7.38% | Potency [10] | Potency [11] | Potency [12] | Potency [13] | Potency [14]

c1csc(SSc2cccs2)c1
active: Potency [3] 61.1 µM | Potency [14] 54.9 µM
inactive: Potency [1] | outcome [15] | Potency [16] | activity change, positive = activation [4] -56.7% | Potency [6] | Potency [10] | Potency [11]

C[C@@H](CN(C)C)CN1c2ccccc2Sc2ccccc21
inactive: Potency [2] | outcome [15] | Potency [16] | activity change, positive = activation [4] -18.9% [at 42.5 µM] | Potency [6] | Potency [8] | Potency [10]
active: Potency [18] 19 µM | Potency [17] 21.3 µM | Potency [9] 23.9 µM | Potency [11] 23.9 µM | Potency [13] 26.8 µM | Potency [14] 26.8 µM

Cc1cc(O)c(C)c(C)c1O
inactive: Potency [18] | Potency [2] | outcome [15] | Potency [16] | activity change, positive = activation [4] 2.57% [at 42.5 µM] | Potency [5] | Potency [6] | Potency [7] | Potency [8] | Potency [11] | Potency [13] | Potency [14]

C[C@@H]1CN(CCCn2c3ccccc3c3ccccc32)C[C@H](C)N1
active: Potency [18] 21.3 µM | Potency [5] 23.9 µM | Potency [17] 26.8 µM | Potency [7] 23.9 µM | Potency [19] 23.9 µM | Potency [20] 26.8 µM | Potency [9] 23.9 µM | Potency [10] 23.9 µM | Potency [11] 26.8 µM | Potency [12] 23.9 µM | Potency [13] 26.8 µM | Potency [14] 23.9 µM
inactive: Potency [2] | outcome [15] | activity change, positive = activation [4] -72.9% [at 42.5 µM]

COc1ccccc1N1CCN(CC(O)COc2cccc3ccccc23)CC1 (stereo unspecified)
active: Potency [16] 49.2 µM | Potency [17] 26.8 µM | Potency [14] 30.1 µM
inactive: Potency [1] | Potency [2] | Potency [6] | Potency [19] | Potency [8] | Potency [10]

Oc1cc2c(cc1O)[C@H]1c3ccc(O)c(O)c3OC[C@@]1(O)C2
active: Potency [3] 49.2 µM | Potency [5] 49.6 µM | Potency [8] 39.4 µM | Potency [10] 49.6 µM | Potency [12] 55.6 µM
inactive: Potency [18] | outcome [15] | activity change, positive = activation [4] -31.7% | Potency [17] | Potency [6] | max response [9] -26.5% | Potency [11] | Potency [13]

Oc1cccc(O)c1O
inactive: Potency [18] | outcome [15] | Potency [3] | activity change, positive = activation [4] 0.0681% | Potency [5] | Potency [17] | Potency [6] | Potency [19] | Potency [20] | Potency [8] | max response [9] 1.23% | Potency [10] | Potency [11] | Potency [13] | Potency [14]

CC1=C(Br)C(=O)C(Br)=C/C1=C(/c1ccccc1S(=O)(=O)O)c1cc(Br)c(O)c(Br)c1C
inactive: outcome [15] | activity change, positive = activation [4] -55.4% [at 42.5 µM] | Potency [5] | Potency [17] | Potency [6] | Potency [19] | Potency [20] | Potency [8] | max response [9] 1.66% | Potency [10] | Potency [11] | Potency [12] | Potency [13] | Potency [14]
active: Potency [16] 21.7 µM
